We go through one sequence from publication PMC7862700, “An all-to-all approach to the identification of sequence-specific readers for epigenetic DNA modifications on cytosine”.

Common to all, as to test: DAPPL (digital affinity profiling via proximity ligation, sequencing); 10 mM Tris-HCl pH 7.5, 50 mM NaCl, 1 mM DTT, 4% glycerol, room temperature, 30 min; GST-TFs on glutathione beads, 16-mer random dsDNA library, 0.1% formaldehyde crosslink after washing; high values mean tight binding
For one assay, the target named is T1, FEV (Homo sapiens, UniProt Q99581 1-238).
T1 sequence: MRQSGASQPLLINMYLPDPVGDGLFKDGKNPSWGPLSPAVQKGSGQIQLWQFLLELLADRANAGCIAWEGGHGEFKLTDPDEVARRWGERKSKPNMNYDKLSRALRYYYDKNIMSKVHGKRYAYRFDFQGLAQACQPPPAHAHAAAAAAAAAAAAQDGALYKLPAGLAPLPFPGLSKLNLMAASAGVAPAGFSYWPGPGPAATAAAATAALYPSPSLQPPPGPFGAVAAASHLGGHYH
The following applies: protein: recombinant; tags: N-terminal GST; dsDNA, one strand shown. In a few lines: (§1)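 In yeast, human transcription factors were expressed with a GST fusion, then pulled down on glutathione beads and given DNA barcodes. Pooled with a tag-only sample, they were exposed to 200 nmole of a 16-mer random double-stranded DNA library (Tris/NaCl/DTT/glycerol buffer, room temperature, 30 min), washed, crosslinked with 0.1% formaldehyde, proximity-ligated using BsaI/T4 ligase for 1 h at 37 °C, PCR-amplified and read on an Illumina NextSeq500. Each hexamer's frequency of reads for a factor, divided by the matching frequency for the tag-only sample, gives the binding signal.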

A further assay addresses ETV5 (Homo sapiens, UniProt P41161 1-510). The following applies: protein: recombinant; tags: N-terminal GST; dsDNA, one strand shown. In a few lines: as §1
The target in another assay is HSF1 (Homo sapiens, UniProt Q00613 1-529). Particulars: protein: recombinant; tags: N-terminal GST; chain copies: 3; dsDNA, one strand shown. Summed up: as §1
HSF1, sequence (Q00613 whole entry): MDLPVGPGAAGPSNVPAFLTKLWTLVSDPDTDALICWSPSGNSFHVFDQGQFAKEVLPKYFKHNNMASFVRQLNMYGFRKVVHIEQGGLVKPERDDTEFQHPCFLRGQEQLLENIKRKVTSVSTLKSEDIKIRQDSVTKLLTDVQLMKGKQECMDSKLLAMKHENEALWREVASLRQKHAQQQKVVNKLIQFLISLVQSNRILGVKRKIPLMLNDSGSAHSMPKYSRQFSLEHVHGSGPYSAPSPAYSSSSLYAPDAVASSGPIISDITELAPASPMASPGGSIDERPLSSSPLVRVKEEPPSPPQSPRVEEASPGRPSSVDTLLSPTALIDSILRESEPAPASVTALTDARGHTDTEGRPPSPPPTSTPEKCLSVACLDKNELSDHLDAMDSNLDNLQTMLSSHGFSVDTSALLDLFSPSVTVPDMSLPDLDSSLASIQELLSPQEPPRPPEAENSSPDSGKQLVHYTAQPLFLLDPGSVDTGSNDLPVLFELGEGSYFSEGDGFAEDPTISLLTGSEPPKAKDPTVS
For another assay, the target named is T2, SPIC (Homo sapiens, UniProt Q8N5J4 1-248).
T2 sequence: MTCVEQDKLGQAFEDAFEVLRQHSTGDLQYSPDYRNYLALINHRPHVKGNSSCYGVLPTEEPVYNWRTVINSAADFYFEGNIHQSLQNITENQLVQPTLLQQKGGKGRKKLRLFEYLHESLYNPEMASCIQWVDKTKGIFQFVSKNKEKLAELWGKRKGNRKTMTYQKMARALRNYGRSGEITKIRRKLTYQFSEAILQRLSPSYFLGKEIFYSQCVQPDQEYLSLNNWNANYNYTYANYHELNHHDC
The following applies: protein: recombinant; tags: N-terminal GST; dsDNA, one strand shown. In a few lines:
as §1

The target in another assay is ELF4 (Homo sapiens, UniProt Q99607 1-663). Particulars: protein: recombinant; tags: N-terminal GST; dsDNA, one strand shown. Summed up:
as §1

The target of the next assay is T3, ELK4 (Homo sapiens, UniProt P28324-2 1-405).
T3 sequence: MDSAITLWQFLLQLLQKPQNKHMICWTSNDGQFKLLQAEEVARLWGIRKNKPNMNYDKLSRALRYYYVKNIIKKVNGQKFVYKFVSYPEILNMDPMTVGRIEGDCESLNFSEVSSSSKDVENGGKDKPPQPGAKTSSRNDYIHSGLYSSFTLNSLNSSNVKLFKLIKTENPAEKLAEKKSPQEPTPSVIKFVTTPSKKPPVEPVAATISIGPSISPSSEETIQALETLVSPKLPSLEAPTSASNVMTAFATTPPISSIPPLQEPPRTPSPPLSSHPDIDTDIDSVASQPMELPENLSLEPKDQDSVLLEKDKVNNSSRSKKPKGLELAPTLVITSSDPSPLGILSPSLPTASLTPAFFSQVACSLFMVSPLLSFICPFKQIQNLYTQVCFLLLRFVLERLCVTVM
Particulars: protein: recombinant; tags: N-terminal GST; dsDNA, one strand shown. In a few lines:
as §1

A further assay addresses T4, ETV2 (Homo sapiens, UniProt O00321 1-342).
T4 sequence: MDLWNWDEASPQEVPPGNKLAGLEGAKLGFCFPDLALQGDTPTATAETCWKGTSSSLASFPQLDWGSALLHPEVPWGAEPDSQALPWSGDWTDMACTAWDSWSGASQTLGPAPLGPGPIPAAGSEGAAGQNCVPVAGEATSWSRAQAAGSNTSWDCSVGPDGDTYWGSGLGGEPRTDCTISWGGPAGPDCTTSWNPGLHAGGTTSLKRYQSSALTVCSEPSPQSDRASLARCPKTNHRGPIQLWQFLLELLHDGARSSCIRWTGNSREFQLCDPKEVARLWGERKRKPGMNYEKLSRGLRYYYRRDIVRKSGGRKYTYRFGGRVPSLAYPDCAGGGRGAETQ
Particulars: protein: recombinant; tags: N-terminal GST; dsDNA, one strand shown. In a few lines:
as §1

The target of a further assay is T5, ELF3 (Homo sapiens, UniProt P78545 1-371).
T5 sequence: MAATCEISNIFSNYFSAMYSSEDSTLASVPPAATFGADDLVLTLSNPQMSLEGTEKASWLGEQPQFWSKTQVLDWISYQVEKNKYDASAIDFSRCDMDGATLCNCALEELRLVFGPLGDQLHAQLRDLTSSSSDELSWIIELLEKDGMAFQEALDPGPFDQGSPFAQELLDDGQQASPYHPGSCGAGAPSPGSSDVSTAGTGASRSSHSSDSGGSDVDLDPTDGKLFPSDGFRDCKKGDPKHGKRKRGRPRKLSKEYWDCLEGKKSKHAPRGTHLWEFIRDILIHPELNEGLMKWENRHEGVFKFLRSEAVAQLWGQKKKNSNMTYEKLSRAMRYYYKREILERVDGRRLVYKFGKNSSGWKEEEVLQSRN
Particulars: protein: recombinant; tags: N-terminal GST; dsDNA, one strand shown. In a few lines:
as §1

The target of a further assay is CRX (Homo sapiens, UniProt O43186 1-299). Particulars: protein: recombinant; tags: N-terminal GST; dsDNA, one strand shown. In a few lines:
as §1

For a further assay, the target named is ETV1 (Homo sapiens, UniProt P50549 1-477). Particulars: protein: recombinant; tags: N-terminal GST; dsDNA, one strand shown. Summed up: as §1
ETV1, sequence (P50549 whole entry): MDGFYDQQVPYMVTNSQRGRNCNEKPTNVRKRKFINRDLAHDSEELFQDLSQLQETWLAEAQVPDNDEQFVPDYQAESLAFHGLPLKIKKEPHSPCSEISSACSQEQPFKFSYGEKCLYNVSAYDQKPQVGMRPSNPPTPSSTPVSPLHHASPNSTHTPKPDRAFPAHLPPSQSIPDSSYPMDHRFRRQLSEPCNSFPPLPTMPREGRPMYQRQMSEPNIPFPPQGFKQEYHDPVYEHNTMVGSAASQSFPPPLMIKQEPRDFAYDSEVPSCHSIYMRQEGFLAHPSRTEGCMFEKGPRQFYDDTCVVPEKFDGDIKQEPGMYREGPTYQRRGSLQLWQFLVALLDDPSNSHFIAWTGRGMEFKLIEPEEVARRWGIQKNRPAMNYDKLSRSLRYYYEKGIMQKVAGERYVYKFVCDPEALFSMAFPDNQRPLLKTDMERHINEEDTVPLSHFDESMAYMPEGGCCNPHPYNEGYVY
Another assay concerns the target T6, ERF (Homo sapiens, UniProt P50548 1-548).
T6 sequence: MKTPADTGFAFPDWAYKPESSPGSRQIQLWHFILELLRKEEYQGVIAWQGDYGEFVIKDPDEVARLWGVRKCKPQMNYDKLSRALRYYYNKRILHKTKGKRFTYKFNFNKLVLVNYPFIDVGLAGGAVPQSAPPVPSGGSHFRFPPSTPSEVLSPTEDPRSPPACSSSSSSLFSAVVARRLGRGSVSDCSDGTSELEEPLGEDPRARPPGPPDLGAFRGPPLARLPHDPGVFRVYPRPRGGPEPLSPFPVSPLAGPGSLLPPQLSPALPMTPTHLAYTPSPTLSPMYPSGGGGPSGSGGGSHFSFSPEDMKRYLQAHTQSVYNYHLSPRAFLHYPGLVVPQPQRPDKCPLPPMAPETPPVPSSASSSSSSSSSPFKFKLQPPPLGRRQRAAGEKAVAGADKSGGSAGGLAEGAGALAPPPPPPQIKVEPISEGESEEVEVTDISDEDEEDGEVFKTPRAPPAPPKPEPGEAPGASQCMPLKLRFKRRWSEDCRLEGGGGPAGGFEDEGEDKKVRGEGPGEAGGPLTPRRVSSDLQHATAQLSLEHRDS
The following applies: protein: recombinant; tags: N-terminal GST; dsDNA, one strand shown. Summed up: as §1

In another assay the target is T7, ETV3L (Homo sapiens, UniProt Q6ZN32 1-361).
T7 sequence: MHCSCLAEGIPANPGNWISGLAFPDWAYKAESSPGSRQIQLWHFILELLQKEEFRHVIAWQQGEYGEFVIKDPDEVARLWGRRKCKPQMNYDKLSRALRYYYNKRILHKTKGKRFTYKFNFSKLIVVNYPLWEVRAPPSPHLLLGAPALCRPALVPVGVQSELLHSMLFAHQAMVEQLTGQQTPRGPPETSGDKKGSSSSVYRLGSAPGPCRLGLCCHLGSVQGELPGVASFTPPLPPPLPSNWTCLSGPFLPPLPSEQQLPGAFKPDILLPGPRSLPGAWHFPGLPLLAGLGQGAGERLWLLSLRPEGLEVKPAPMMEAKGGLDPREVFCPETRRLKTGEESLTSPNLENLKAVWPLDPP
The following applies: protein: recombinant; tags: N-terminal GST; dsDNA, one strand shown. Summed up:
as §1

Another assay addresses T8, ETS2 (Homo sapiens, UniProt P15036 1-469).
T8 sequence: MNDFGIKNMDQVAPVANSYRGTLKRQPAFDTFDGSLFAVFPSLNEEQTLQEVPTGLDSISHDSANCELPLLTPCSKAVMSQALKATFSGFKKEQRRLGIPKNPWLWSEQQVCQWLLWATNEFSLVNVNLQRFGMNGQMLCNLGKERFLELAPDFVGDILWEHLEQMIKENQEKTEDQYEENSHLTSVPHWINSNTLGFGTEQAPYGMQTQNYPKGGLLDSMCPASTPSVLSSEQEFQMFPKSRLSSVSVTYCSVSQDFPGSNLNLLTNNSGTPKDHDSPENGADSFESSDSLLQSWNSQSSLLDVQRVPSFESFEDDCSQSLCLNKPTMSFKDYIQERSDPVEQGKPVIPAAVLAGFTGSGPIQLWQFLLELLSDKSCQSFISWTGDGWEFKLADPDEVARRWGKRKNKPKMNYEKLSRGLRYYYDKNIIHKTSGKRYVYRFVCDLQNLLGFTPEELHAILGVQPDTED
Particulars: protein: recombinant; tags: N-terminal GST; dsDNA, one strand shown. In a few lines: as §1

The next assay deals with T9, SPDEF (Homo sapiens, UniProt O95238 1-335).
T9 sequence: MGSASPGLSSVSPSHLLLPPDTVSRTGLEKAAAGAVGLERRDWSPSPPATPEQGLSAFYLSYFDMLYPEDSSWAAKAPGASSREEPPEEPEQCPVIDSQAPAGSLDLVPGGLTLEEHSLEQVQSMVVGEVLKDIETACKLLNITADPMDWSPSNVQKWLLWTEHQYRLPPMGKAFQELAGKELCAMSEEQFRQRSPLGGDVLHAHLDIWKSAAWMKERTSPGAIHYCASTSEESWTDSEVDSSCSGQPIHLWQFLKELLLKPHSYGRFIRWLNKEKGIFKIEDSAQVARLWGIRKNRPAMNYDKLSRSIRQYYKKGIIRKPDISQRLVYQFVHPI
Particulars: protein: recombinant; tags: N-terminal GST; dsDNA, one strand shown. Summed up: as §1

In the next assay the target is T10, ETV7 (Homo sapiens, UniProt Q9Y603 1-341).
T10 sequence: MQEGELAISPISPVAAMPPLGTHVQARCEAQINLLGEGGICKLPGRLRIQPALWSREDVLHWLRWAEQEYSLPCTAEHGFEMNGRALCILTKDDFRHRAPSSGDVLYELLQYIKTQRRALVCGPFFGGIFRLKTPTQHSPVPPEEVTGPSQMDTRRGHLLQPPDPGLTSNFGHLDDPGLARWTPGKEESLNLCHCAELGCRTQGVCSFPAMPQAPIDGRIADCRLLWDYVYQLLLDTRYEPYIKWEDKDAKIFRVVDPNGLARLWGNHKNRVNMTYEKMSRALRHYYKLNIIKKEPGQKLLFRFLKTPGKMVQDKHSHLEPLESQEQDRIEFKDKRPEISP
The following applies: protein: recombinant; tags: N-terminal GST; dsDNA, one strand shown. In a few lines: as §1

In the next assay the target is T11, ELF5 (Homo sapiens, UniProt Q9UKW6-2 1-255).
T11 sequence: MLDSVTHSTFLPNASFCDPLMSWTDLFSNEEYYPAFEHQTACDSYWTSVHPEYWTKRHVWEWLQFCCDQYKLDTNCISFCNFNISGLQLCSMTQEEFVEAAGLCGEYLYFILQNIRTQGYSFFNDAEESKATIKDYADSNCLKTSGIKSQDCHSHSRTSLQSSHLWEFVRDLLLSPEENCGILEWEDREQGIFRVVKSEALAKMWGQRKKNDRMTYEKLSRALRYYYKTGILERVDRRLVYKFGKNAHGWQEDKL
Particulars: protein: recombinant; tags: N-terminal GST; dsDNA, one strand shown. Summed up:
as §1

In the next assay the target is T12, ETV3 (Homo sapiens, UniProt P41162-2 1-143).
T12 sequence: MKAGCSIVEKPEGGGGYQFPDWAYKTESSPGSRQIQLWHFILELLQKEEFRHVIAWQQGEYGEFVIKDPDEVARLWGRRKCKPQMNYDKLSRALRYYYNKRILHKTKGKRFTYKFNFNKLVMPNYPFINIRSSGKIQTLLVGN
Particulars: protein: recombinant; tags: N-terminal GST; dsDNA, one strand shown. Summed up:
as §1

In a further assay the target is ETV6 (Homo sapiens, UniProt P41212 1-452). Particulars: protein: recombinant; tags: N-terminal GST; dsDNA, one strand shown. Summed up: as §1
ETV6, sequence (P41212 whole entry): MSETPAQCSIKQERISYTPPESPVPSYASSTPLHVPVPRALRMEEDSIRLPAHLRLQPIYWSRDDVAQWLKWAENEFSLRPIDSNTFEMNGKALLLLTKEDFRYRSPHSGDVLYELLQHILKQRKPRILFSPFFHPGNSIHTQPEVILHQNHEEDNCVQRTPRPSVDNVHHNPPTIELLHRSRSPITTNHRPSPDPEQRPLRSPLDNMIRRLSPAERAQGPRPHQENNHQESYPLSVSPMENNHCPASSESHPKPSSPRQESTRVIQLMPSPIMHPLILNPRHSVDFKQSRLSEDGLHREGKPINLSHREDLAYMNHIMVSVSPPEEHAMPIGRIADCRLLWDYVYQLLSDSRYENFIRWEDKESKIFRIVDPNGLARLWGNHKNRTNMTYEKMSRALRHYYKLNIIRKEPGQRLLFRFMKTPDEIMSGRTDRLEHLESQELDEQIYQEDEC

ELF4, sequence (Q99607 whole entry): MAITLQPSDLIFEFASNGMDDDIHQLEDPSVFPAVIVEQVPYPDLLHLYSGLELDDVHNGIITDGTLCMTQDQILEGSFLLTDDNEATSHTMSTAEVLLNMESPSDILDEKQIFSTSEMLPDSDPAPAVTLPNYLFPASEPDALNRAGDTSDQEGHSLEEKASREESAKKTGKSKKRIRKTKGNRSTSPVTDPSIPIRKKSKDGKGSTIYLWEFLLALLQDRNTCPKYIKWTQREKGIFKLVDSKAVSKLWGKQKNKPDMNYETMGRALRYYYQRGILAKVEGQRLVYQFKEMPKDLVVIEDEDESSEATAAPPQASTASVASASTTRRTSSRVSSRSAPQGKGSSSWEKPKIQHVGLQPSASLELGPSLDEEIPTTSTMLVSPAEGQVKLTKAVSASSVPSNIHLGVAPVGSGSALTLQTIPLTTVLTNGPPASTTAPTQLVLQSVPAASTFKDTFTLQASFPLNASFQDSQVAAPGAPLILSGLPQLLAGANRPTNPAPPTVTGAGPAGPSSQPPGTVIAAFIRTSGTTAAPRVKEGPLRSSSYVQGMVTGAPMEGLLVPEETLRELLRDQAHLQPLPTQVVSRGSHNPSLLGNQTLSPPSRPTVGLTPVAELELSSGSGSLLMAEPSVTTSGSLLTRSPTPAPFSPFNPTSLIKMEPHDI
ETV5, sequence (P41161 whole entry): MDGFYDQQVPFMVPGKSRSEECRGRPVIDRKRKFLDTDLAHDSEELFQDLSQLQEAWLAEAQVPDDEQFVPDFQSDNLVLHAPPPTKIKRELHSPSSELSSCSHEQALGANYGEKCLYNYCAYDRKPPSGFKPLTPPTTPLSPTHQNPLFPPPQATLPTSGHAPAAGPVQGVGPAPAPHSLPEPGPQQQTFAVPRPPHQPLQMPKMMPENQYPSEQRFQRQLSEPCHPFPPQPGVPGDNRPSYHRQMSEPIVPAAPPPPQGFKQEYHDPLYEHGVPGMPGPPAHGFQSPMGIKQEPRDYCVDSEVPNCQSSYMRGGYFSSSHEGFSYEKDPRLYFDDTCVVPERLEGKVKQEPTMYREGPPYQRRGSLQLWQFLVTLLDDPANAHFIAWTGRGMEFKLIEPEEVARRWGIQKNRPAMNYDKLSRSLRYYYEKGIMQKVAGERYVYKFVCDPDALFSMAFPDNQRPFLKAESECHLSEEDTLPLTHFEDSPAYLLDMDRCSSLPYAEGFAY
CRX, sequence (O43186 whole entry): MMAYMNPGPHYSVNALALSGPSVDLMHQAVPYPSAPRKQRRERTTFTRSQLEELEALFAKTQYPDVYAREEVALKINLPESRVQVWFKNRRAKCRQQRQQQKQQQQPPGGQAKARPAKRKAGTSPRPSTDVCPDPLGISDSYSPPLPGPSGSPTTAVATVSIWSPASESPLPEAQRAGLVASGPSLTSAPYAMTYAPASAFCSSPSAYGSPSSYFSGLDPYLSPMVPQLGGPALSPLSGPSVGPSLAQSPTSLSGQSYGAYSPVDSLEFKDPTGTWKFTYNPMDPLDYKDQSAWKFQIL

For CTTGAT, the binding signal was 1.38 fold enrichment (6-mer frequency, TF over GST control) with FEV; 1.43 fold enrichment (6-mer frequency, TF over GST control) with ETV5; 1.44 fold enrichment (6-mer frequency, TF over GST control) with HSF1; 1.41 fold enrichment (6-mer frequency, TF over GST control) with SPIC; 1.43 fold enrichment (6-mer frequency, TF over GST control) in the assay with ELF4; 1.43 fold enrichment (6-mer frequency, TF over GST control) in the assay with ELK4. The binding signal in the assay with ETV2 is 1.43 fold enrichment (6-mer frequency, TF over GST control); with ELF3, 1.38 fold enrichment (6-mer frequency, TF over GST control); in the assay with CRX, 1.57 fold enrichment (6-mer frequency, TF over GST control); with ETV1, 1.29 fold enrichment (6-mer frequency, TF over GST control); in the assay with ERF it was 1.47 fold enrichment (6-mer frequency, TF over GST control); with ETV3L, 1.42 fold enrichment (6-mer frequency, TF over GST control). In addition, the binding signal with ETS2 was 1.35 fold enrichment (6-mer frequency, TF over GST control); with SPDEF it was 1.34 fold enrichment (6-mer frequency, TF over GST control); in the assay with ETV7 it was 1.28 fold enrichment (6-mer frequency, TF over GST control); in the assay with ELF5 it was 1.39 fold enrichment (6-mer frequency, TF over GST control); with ETV3 it was 1.35 fold enrichment (6-mer frequency, TF over GST control); in the assay with ETV6 it was 1.24 fold enrichment (6-mer frequency, TF over GST control).
